# Compounds with a hit are over-represented: about 22% of the library has one in this group of screens.
# CYP2C9 act: human CYP2C9 activators, primary screen, biochemical, luminescence; Cytochrome P450 2C9 (Homo sapiens), P11712; recombinant CYP2C9, luciferin-H conversion; stronger effect = higher value; factor 1 = untreated enzyme, 0 = blocked; activation factor at 5 µM; actives 1.4% (n = 96,000); AID 1024, 2008;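 active = activation factor of 2 or more for CYP2C9 at a 5 µM dose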;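 note: 0 = sulfaphenazole-blocked wells and 1 = vehicle-only wells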
# cytoskel mod: modifiers of F-actin cytoskeleton organization, primary screen, imaging, HUVEC, phalloidin staining, high-content imaging. inhibition, % at 2 µM. HUVEC TNFa F-actin phalloidin imaging. actives 0.18% (n = 91,000);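 active = inhibition above the batch mean plus 3 SD and confirmed as a hit by visual image inspection, cut at about 30% in these data, passing the limit was not always enough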
# CYP2C19 inhib: blockers of cytochrome P450 2C19 activity – biochemical, luminescence, ADME assay, primary screen; P33261; inhibition, % at 5 µM; actives 21% (n = 96,000); AID 778, 2007; CYP2C19 Supersomes, luciferin-H EGE luminescence, 30 min;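 active = CYP2C19 inhibition above a set limit at 5 µM in the primary screen, cut at about 50% in these data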;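 note: plate controls were negative control wells for no effect and 2.5 mM tranylcypromine positive control for full effect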
# Target sequence (P33261 whole entry, looked up): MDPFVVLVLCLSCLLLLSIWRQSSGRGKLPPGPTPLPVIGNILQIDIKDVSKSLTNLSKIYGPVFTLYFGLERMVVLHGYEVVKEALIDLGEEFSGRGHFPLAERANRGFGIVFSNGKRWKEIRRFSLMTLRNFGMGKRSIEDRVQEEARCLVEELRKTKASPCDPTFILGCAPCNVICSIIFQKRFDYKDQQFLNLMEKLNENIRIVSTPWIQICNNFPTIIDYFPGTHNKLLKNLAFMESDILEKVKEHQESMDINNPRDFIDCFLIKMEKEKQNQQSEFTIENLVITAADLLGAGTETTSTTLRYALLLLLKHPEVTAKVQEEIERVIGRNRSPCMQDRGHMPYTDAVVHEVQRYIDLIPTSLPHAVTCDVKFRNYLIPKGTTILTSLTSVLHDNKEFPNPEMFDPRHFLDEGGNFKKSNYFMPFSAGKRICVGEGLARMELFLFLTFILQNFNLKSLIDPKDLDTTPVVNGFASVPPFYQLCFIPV
# CYP2C19 act: human CYP2C19 activators, primary screen, biochemical, luminescence | Cytochrome P450 2C19 (Homo sapiens), P33261 | activation factor at 5 µM | AID 1025, 2008 | 96,000 tested, under 10 active | recombinant CYP2C19, luciferin-H EGE luminescence; stronger effect = higher value; 0 = fully inhibited enzyme, 1 = untreated enzyme;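 active = activation factor of at least 2 at 5 µM in the primary screen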;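 note: 0 = wells with 2.5 mM tranylcypromine and 1 = vehicle-only wells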
# E-sel TNF inh: E-selectin induction blockers in HUVEC – imaging, immunofluorescence, high content, primary screen; HUVEC TNFa-induced E-selectin immunofluorescence; inhibition, % at 2 µM; actives 0.71% (n = 120,000); AID 1246, 2008;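 active = inhibition above the batch mean plus 3 SD, and confirmed as a hit on visual image review, cut at about 43% in these data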;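 note: 0% = TNF-stimulated DMSO wells and 100% = unstimulated control wells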
# CYP2C9 inh: blockers of cytochrome P450 2C9 activity – biochemical, luminescence, ADME assay, primary screen; P11712; CYP2C9 Supersomes, luciferin-H conversion; inhibition, % at 5 µM; actives 20% (n = 96,000);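 active = blocking of liver enzyme CYP2C9 beyond about 50% at 5 µM, limit read from the data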
# An asterisk follows results filed as active; · = no result given.
SMILES,CYP2C9 act,cytoskel mod,CYP2C19 inhib,CYP2C19 act,E-sel TNF inh,CYP2C9 inh
O=C(COc1ccc2oc(-c3ccccc3)cc(=O)c2c1)NCc1ccco1,0.4,3,24,0.8,8,58*
Nc1cc(=O)[nH]c(SCc2nc3ccccc3n2Cc2ccccc2)n1,0.2,·,47,0.5,-25,82*
N#Cc1c(/N=C/c2cccs2)sc2c1CCCCC2,0.1,7,70*,0.3,2,94*
CCn1c(=O)cc(SCC(=O)NCc2ccco2)c2ccccc21,1.7,36,19,0.8,37,-74
Cc1ccc(C)c(N2CCN(Cc3nnnn3C3CCCCC3)CC2)c1,0.6,-1,56*,0.4,-9,42
Cc1cc(C)c2c(=O)n(CC(=O)NCCCN3CCOCC3)sc2n1,0.2,·,33,0.7,-13,81*
Cc1ccc(Cn2ncc3c(N4CCN(c5ccc(C)cc5)CC4)ncnc32)cc1,0.9,8,-16,1.2,·,11
O=C(COc1ccccc1)n1nc(-c2ccc(Cl)cc2)nc1NCc1ccco1,0.4,9,69*,0.3,-1,55*
CCOC(=O)c1cc(-c2ccncc2)nc2c1c(C)nn2C,0.5,10,96*,0,·,50*
CCN(C(=O)COC(=O)c1n[nH]c2ccccc12)C1CCS(=O)(=O)C1 (stereo not drawn),·,·,·,·,-12,·
Cc1ccccc1-n1c(C)nnc1SCC(=O)N1CC(=O)Nc2ccccc21,1.1,·,70*,0.3,3,-15
CC(=O)c1cccc(NC(=O)N2CCCC2C(=O)NC2CCCCC2)c1 (stereo not drawn),0.8,-5,20,0.8,-19,22
CN1C(=O)/C(=N/OC(=O)c2ccccc2)c2ccccc21,1,-1,-8,1.1,-16,-2
CCOC(=O)C1=C(N)OC2=C(C(=O)CC(C)(C)C2)C1c1ccccc1OCC#N (stereo not drawn),0.2,-22,71*,0.3,-22,79*
COCCn1c(SCC(=O)Nc2ccccc2)nc2c1c(=O)[nH]c(=O)n2C,0.7,·,-2,1,-41,25
COc1ccc(C2CC(c3ccccc3Cl)Nc3ncnn32)cc1OC (stereo not drawn),1,-14,36,0.6,19,-3
Cc1nn(C)cc1CNC(=O)Nc1ccc(Cl)c(Cl)c1,0.9,-4,41,0.6,·,12
CS(C)(=O)=NS(=O)(=O)c1ccc(Cl)cc1,1.1,-4,7,0.9,-62,-6
COc1ccc(NC(=O)C2=C(C)NC(=O)NC2c2cccc(OC)c2OC)c(OC)c1 (stereo not drawn),0.7,2,24,0.8,-2,26
Cc1cc(C(=O)COC(=O)c2ccc3c(c2)OCO3)c(C)n1Cc1cccs1,0.8,-1,48,0.5,-30,19
Cn1nnnc1SCC(=O)Nc1ccc(N2CCOCC2)cc1,1,·,-3,1,-14,4
COc1ccc2nc(NC(=O)CN3CCOCC3)sc2c1,0.7,16,-3,1,14,26
N#CC1=C(N)N(c2ccccc2C#N)C2=C(C(=O)CCC2)C1c1ccsc1 (stereo not drawn),0.4,·,43,0.6,-27,62*
CCN(CC)C(=O)Oc1ccc2ccccc2c1Br,·,·,·,·,8,·
CC1CCN(CC(=O)Nc2cccc([N+](=O)[O-])c2)CC1,1,-10,24,0.8,-50,4
SMILES,CYP2C9 act,cytoskel mod,CYP2C19 inhib,CYP2C19 act,E-sel TNF inh,CYP2C9 inh
NNC(=O)c1ccc(CN2C(=O)c3cccc4cccc2c34)cc1,·,·,·,·,-26,·
O=C(CCCn1c(=O)oc2ccccc21)N1CCc2ccccc2C1,1,11,75*,0.2,·,-1
CC1(C)Cc2c(oc3ncn4ncnc4c23)CO1,1.1,·,-8,1.1,·,-7
N#CC1(Cc2ccccc2Cl)c2ccccc2C=CN1C(=O)c1ccccc1 (stereo not drawn),0.2,1,91*,0.1,4,84*
CCn1nnc(-c2ccccc2NC(=O)c2cc(OC)c(OC)c(OC)c2)n1,0.1,-16,36,0.6,·,93*
COc1ccc(NS(=O)(=O)c2c(C)cc(C)cc2C)cc1,0.1,·,88*,0.1,2,93*
CCSc1ncc(Cl)c(C(=O)N(Cc2ccc(N(C)C)cc2)C2CCS(=O)(=O)C2)n1 (stereo not drawn),0.9,5,3,1,-13,10
O=C(COc1cc(Cl)c(Cl)cc1Cl)NCCN1CCOCC1,0.9,0,65*,0.4,-27,6
CCOC(=O)C1CCN(S(=O)(=O)c2ccc(-n3cnnn3)c(C)c2)CC1,1.1,·,15,0.9,-22,-14
Cc1cccc(C(=O)Nc2ccc(N3CCN(S(C)(=O)=O)CC3)cc2)c1,·,·,·,·,-26,·
CN(Cc1ccccc1)c1ccc(S(=O)(=O)N2CCOCC2)cn1,1.4,-24,30,0.7,10,-37
COc1ccccc1C(=O)N1CCCC(c2nc(-c3cc(OC)c(OC)c(OC)c3)no2)C1 (stereo not drawn),0.6,4,59*,0.4,-33,45
CC1(C)Cc2noc(N)c2C(C)(C)N1OC(=O)c1scc2c1OCCO2,0.7,34,51*,0.5,-37,29
CCOC(=O)C1CCCN(c2oc(-c3ccc(F)cc3)nc2C#N)C1 (stereo not drawn),·,·,·,·,-7,·
CC1CCC2(CC1)N=C(N)Nc1nc3ccccc3n12 (stereo not drawn),0.9,-1,0,1,4,8
Cc1ccc(-c2csc3ncnc(SCC(=O)NCc4ccc5c(c4)OCO5)c23)cc1,0.4,2,22,0.8,·,57*
Cn1c(Cn2c(=O)sc3ccccc32)nnc1SCc1ccccc1F,0.6,-4,52*,0.5,6,36
Cn1cnnc1SC(C(=O)c1ccccc1)c1ccccc1 (stereo not drawn),1,-22,81*,0.2,·,-4
Cc1ccc2nc3c(cc(C(=O)NCCCn4ccnc4)n3C)c(=O)n2c1,0.1,70,89*,0.1,·,90*
O=C(O)C1CC1C(=O)N1CCN(c2ccc(Cl)c(Cl)c2)CC1 (stereo not drawn),1.1,-3,-2,1,21,-11
CC1Oc2ccccc2N(CC(=O)c2cccc(Cl)c2)C1=O (stereo not drawn),0.1,-1,97*,0,·,93*
Cc1c(O)ccc(-c2[nH]ncc2-c2nc3ccccc3s2)c1O,0.3,-4,87*,0.1,9,69*
O=C(NC1(C(F)(F)F)NC(=O)N(Cc2ccccc2)C1=O)c1cccnc1 (stereo not drawn),0.7,12,23,0.8,1,33
O=C(Nc1ccc(OC(F)F)c(Cl)c1)c1cccc(OC(F)F)c1,0.9,2,88*,0.1,9,11
Cc1cccc(-n2c(SCc3cc(=O)n4ccsc4n3)nc3ccccc32)c1,·,-10,·,·,14,·
COc1ccc(CN(C(=O)CSc2nnc(-c3ccccc3F)o2)c2ccc(F)cc2)cc1,0.2,-4,62*,0.4,-38,76*

# Screening results deposited in PubChem BioAssay by several laboratories.
